Assay outcomes from PubChem.
Gal4-VP16 FLuc: Gal4-VP16 reporter inhibition counter-screen; Drosophila S2 Gal4-VP16 UAS-luciferase, luminescence, 20 h; Potency, µM (series often up to 53.6 µM), without a hit: at the highest dose activity, negative = inhibition, most hits filed as inhibitors; hit rate 3.5% among 310,000;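 further: Gal4-VP16 expression switched on by copper sulfate through the metallothionein promoter; on the % scale 0 is the no-effect control and ±100 the full control effect; nearly all actives have a fitted effect of over 50% in size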
TGFb inhibitor: TGF-b pathway inhibition; HepG2 CAGA-GFP TGF-b/SMAD3 reporter, GFP fluorescence, 18 h; TGF-beta stimulated, 500 pg/mL final; AID 588855; hit rate 1.2% among 410,000; Potency, µM (series often up to 46.1 µM), inactives show at the top dose activity, negative = inhibition, usual class: inhibitors; further: on the % scale 0 is the no-effect control and ±100 the full control effect; nearly all actives have a fitted effect of over 65% in size
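Inhibition was scored as loss of TGF-beta-induced (500 pg/mL final, 18 hours, 37 degrees C) GFP in HEPG2 cells carrying a CAGA-GFP reporter, in DMEM with 1% FBS. Well GFP was summed per cell; Activity was normalised to unstimulated and stimulated DMSO wells, then concentration-response fitting.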
HepG2 viability: kills HepG2 cells in TGF-b inhibitor counter-screen; HepG2 CAGA-GFP viability, ATP luminescence, 18 h; Potency, µM (highest dose often 46.1 µM), for the others: top-dose activity change, negative = cytotoxicity, usual class: cytotoxic; hit rate 0.76% among 410,000; AID 588856
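HepG2 CAGA-GFP cells (1000/well, DMEM with 1% FBS) received compound, then TGF-beta at 500 pg/mL final, and were incubated 18 hours at 37 degrees C. Viability was read by CellTiter-Glo luminescence. Media-only wells were set as complete cell-killing and DMSO as no toxicity.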
ATXN2 expr inh: inhibitors of ATXN2 expression; hit rate 0.72% among 360,000; HEK-293 ATXN2-luciferase reporter, luminescence, 24 h; Potency, µM (highest dose often 57 µM), inactives show top-dose activity change, negative = inhibition, actives largely listed as inhibitors; further: on the % scale 0 is the no-effect control and ±100 the full control effect; nearly all actives have a fitted effect of over 55% in size
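qHTS (up to 57 uM final) was run with 24 h compound exposure of reporter cells at 37 °C. Each well was multiplexed: SteadyGlo luminescence measured ATXN2-luciferase expression after a fluorogenic Gly-Phe-AFC viability readout (25 uM final).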
RORg inh: blocks mouse ROR gamma transcriptional activity | Potency, µM (series often up to 53.6 µM), without a hit: top-dose activity change, negative = inhibition, hits mostly inhibitors | P51450 | Drosophila S2 Gal4-RORgamma UAS-luciferase reporter, 20 h | AID 2551 | hit rate 5.4% among 310,000; further: on the % scale 0 is the no-effect control and ±100 the full control effect; nearly all actives have a fitted effect of over 60% in size
Target sequence (P51450 whole entry, looked up, the tested form may be a part): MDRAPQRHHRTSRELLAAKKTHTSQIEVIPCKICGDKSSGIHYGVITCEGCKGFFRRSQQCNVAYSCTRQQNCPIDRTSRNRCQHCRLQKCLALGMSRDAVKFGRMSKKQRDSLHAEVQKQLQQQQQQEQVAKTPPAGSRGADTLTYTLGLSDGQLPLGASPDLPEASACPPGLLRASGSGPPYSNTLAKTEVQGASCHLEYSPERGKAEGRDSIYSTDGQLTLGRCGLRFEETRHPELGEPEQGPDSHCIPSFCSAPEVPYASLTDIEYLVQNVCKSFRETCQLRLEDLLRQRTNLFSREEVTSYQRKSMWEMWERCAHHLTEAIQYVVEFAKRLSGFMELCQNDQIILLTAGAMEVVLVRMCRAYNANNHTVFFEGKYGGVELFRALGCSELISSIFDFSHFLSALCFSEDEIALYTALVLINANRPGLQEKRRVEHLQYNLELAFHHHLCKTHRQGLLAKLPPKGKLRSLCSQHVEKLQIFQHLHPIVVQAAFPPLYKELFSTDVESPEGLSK
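Luciferase reporter read in Schneider cells carrying Gal4-RORγ (mouse) and UAS-Photinus luciferase; cells given compound 1 h before 700 uM copper sulfate induction, then incubated 20 h at ambient temperature.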
S2 tox: viability counter-screen for ATXN expression inhibitors; S2 cells (HEK-293 line with an ATXN2-luciferase reporter) viability, CellTiter-Fluor protease fluorescence, 24 h; Potency, µM (series often up to 56.7 µM), hits mostly cytotoxic; hit rate 0.49% among 400,000; further: nearly all actives have a fitted effect of over 40% in size
* hit, by the source's call; [ ] = dose if it differs, or a comment. The list is not random: actives were taken first. Their share in the collection is about 6.3%. The call rests on the fitted dose curve; in most records, active means well fitted curve in the direction sought with a large enough effect; inconclusive means small, poorly fitted or top-dose-only effect, or another doubt; inactive means no such curve, though single readings can be large; an effect the other way counts as inactive or inconclusive. Potency means the concentration at half of the fitted maximal effect.

Results for COc1cccc2c1C(=O)c1c(O)c3c(c(O)c1C2=O)C[C@](O)(C(C)=O)C[C@H]3O[C@@H]1C[C@H](N)[C@H](O)[C@H](C)O1 ?
Gal4-VP16 FLuc: 4.47µM*; RORg inh: 5.62µM*

Results for CCC(=O)NC(c1ccccc1Cl)c1c(O)ccc2ccccc12 (configuration not stated) ?
Gal4-VP16 FLuc: -7.6%; TGFb inhibitor: inconclusive; HepG2 viability: -30.3%; ATXN2 expr inh: 1.9%; RORg inh: 0.5%; S2 tox: inactive

How did COC(=O)c1c(C)[nH]c(C(=O)/C=C/c2ccccc2)c1C do in these assays?
Gal4-VP16 FLuc: 7.08µM*; TGFb inhibitor: -18.5%; HepG2 viability: 9.0%; ATXN2 expr inh: 51.2%; RORg inh: 1.41µM*; S2 tox: inactive

Results for COc1cccc(C(=O)Nc2ccccc2N2CCN(C(=O)c3ccccc3)CC2)c1 ?
TGFb inhibitor: -2.0%; HepG2 viability: -17.7%; S2 tox: inactive

Results for O=C(Cc1ccccc1)Nc1c(C(=O)N2CCN(c3ccc(F)cc3)CC2)oc2ccccc12 ?
TGFb inhibitor: -3.5%; HepG2 viability: -12.9%; ATXN2 expr inh: -36.2%; S2 tox: inactive

Results for COc1ccc2[nH]c3c(N4CCC(O)(c5cccc(C(F)(F)F)c5)CC4)ncnc3c2c1 ?
Gal4-VP16 FLuc: inconclusive; TGFb inhibitor: inconclusive; HepG2 viability: -98.2%; ATXN2 expr inh: 28.2µM*; RORg inh: -8.2%; S2 tox: inconclusive

What do the screens show for `CCN(CC)CC(=O)c1c(C)n(C)c2ccc(OC)cc12`?
TGFb inhibitor: 3.7%; HepG2 viability: -4.1%

Results for O=[N+]([O-])c1ccc(O)c(/C=N/n2c(-c3ccccc3)n[nH]c2=S)c1 ?
Gal4-VP16 FLuc: inconclusive; TGFb inhibitor: -7.4%; HepG2 viability: -17.6%; ATXN2 expr inh: -7.3%; RORg inh: inconclusive; S2 tox: inactive

Results for CCC(CC)C(=O)Nc1nnc(SCc2cc(=O)n3cccc(C)c3n2)s1 ?
TGFb inhibitor: inconclusive; HepG2 viability: -11.8%

How did CC(=O)N1CCN(C(=S)NC(=O)c2ccc(S(=O)(=O)N3CCOCC3)cc2)CC1 do in these assays?
Gal4-VP16 FLuc: -4.4%; TGFb inhibitor: 0.6%; HepG2 viability: 3.0%; ATXN2 expr inh: 4.0%; RORg inh: 22.6%; S2 tox: inactive

What do the screens show for `O=C(/C=C/c1ccccc1)c1ccc(O)cc1O`?
Gal4-VP16 FLuc: inconclusive; RORg inh: 2.82µM*

What do the screens show for `CCc1cccc(C)c1NC(=O)CCCn1c(C)c2cnn(-c3ccccc3)c(=O)c2c1C`?
TGFb inhibitor: -26.2%; HepG2 viability: -20.7%

How did CCOC(=O)c1c(NC(=O)C(=O)N/N=C/c2ccccc2OC)sc2c1CCCCC2 do in these assays?
Gal4-VP16 FLuc: -3.8%; TGFb inhibitor: -3.1%; HepG2 viability: -22.8%; ATXN2 expr inh: -3.9%; RORg inh: -8.1%; S2 tox: inactive

How did COc1ccc(C(=O)NC(Nc2ccc(C)cc2)C(Cl)(Cl)Cl)cc1 (configuration not stated) do in these assays?
Gal4-VP16 FLuc: -74.6%; TGFb inhibitor: 11.2µM*; HepG2 viability: -6.5%; ATXN2 expr inh: -19.7%; RORg inh: 0.6%[10 µM]; S2 tox: inactive

What do the screens show for `O=C(Nc1ccccc1C(=O)N/N=C/c1ccco1)c1ccccc1`?
Gal4-VP16 FLuc: inconclusive; TGFb inhibitor: 11.0%; HepG2 viability: -40.8%; ATXN2 expr inh: -7.2%; RORg inh: 7.94µM*; S2 tox: inactive

How did COc1ccccc1NC(=O)CN1C(=O)C(c2ccc(F)cc2)=NC12CCCCC2 do in these assays?
HepG2 viability: -30.1%

What do the screens show for `COc1ccc(-c2nnc(SCC(=O)NCc3ccco3)o2)cc1`?
Gal4-VP16 FLuc: inconclusive; TGFb inhibitor: -2.1%; HepG2 viability: -14.9%; ATXN2 expr inh: 5.1%; RORg inh: 0.562µM*; S2 tox: inactive

What do the screens show for `Cc1ccc(C)c(/C=N/NC(=S)NCCc2ccccc2)c1`?
Gal4-VP16 FLuc: 7.94µM*; TGFb inhibitor: -9.1%; HepG2 viability: -21.8%; ATXN2 expr inh: -2.6%; RORg inh: 7.08µM*; S2 tox: inactive

Results for COc1ccc(OC)c2c(C)ccnc12 ?
TGFb inhibitor: 7.94µM*; HepG2 viability: 12.6µM*

How did CCOC(=O)C1CCN(c2c(C(=O)c3ccc(OC)cc3)cnc3ccccc23)CC1 do in these assays?
TGFb inhibitor: -32.8%; HepG2 viability: 4.8%; ATXN2 expr inh: 3.1%; S2 tox: inactive

Results for O=C(NCCc1ccccc1)c1ccccc1F ?
Gal4-VP16 FLuc: inconclusive; TGFb inhibitor: -7.1%; HepG2 viability: -18.7%; ATXN2 expr inh: -27.0%; RORg inh: inconclusive; S2 tox: inactive

What do the screens show for `CC(=O)c1c(O)cc(O)c(C(C)=O)c1O`?
Gal4-VP16 FLuc: 10µM*; TGFb inhibitor: inconclusive; HepG2 viability: -50.0%; ATXN2 expr inh: -25.6%; RORg inh: inconclusive; S2 tox: inconclusive

What do the screens show for `Cc1ccccc1NNC(N)=S`?
Gal4-VP16 FLuc: inconclusive; TGFb inhibitor: -7.4%; HepG2 viability: 17.2%; ATXN2 expr inh: -10.7%; RORg inh: inconclusive; S2 tox: inactive

How did Cc1cc(C)c2nc(NC(=O)c3ccc(S(=O)(=O)N4CCCC4)cc3)sc2c1 do in these assays?
TGFb inhibitor: 7.5%; HepG2 viability: 1.1%; ATXN2 expr inh: -5.4%; S2 tox: inactive
